Experimental data from PubChem BioAssay AID624414 (National Center for Advancing Translational Sciences (NCATS), 2012).
The campaign covered roughly 410,000 compounds. About 480 (0.12%) were called active. No stated cut-off is given here; in the data, active means activation above about 50%; inconclusive means mostly about 30% to 49%; inactive means weaker than that. The sample as a whole holds a higher share of actives than the screen did.

Target: Mucolipin-1 (Homo sapiens) (UniProt Q9GZU1)
Test: qHTS for Agonists of the Human Mucolipin Transient Receptor Potential 1 (TRPML1); further: 0% is about no effect
Details: TRPML1-expressing cells, Ca2+ dye fluorescence, FDSS; stronger effect = higher value
Source text: Mutations of human Mucolipin transient receptor potential 1 (TRPML1) cause type IV mucolipidosis (ML4), a devastating neurodegenerative disease in young children. […] Currently, there is no treatment for ML4. […] Under physiological conditions, TRPMLs regulate membrane trafficking by transducing information about PI(3,5)P2 levels into changes in juxtaorganellar Ca2+, thereby triggering membrane fusion/fission events in the late endocytic pathways (endolysosomal trafficking). In addition, TRPML1 mediates release of Fe2+ from late endosomes and lysosomes, which is essential for cellular iron metabolism. Thus, impaired ion (Ca2+ and Fe2+) homeostasis underlies lysosomal dysfunction and ML4 phenotypes. In ML4 cells, the problem is twofold. First, defective Ca2+-dependent membrane trafficking due to TRPML1-deficiency causes accumulation of lipids and other bio-materials in the lysosome. The second strike comes from the lysosomal iron overload (due to impairment of TRPML1's Fe2+ conductivity), which converts the accumulated materials into the nondegradable (resistant to lysosomal degradation) lipofuscin (also called aging pigment) in the lysosome. Lipofuscin accumulation dramatically compromises the functions of lysosomes.
Niemann-Pick type C (NPC) disease is another lysosome storage disease (LSD) with severe neurodegeneration during the childhood. Currently, there is no cure for NPC. […] Thus, TRPML1 is likely to be an essential regulator of lysosome ion homeostasis. We specifically hypothesize that stimulating TRPML1's Fe2+/Ca2+ channel activity in the lysosome using synthetic agonists can alleviate neurodegeneration associated with ML4 or NPC.
To this end, a high throughput screen was developed in a miniaturized format to screen against the Molecular Libraries Small Molecule Repository (MLSMR) to find small molecules that act either as inhibitors or agonist against the TRPML1 channel.
NIH Chemical Genomics Center [NCGC]
NIH Molecular Libraries Probe Centers Network [MLPCN]
Assay Submitter (PI): Haoxing Xu, University of Michigan Ann Arbor
TRPML1-DL cells are dissociated from flasks, counted and, brought up to a density of 500,000 cells per mL of media containing a 1X Tet inducer. Using a Multidrop Combi, 3uL of this cell solution is dispensed to each well of a 1536 TC treated, black, clear bottom hi base plate for a final cell density of 1,500 cells per well. The assay plates are incubated overnight (approximately 16 hours) at 37 degrees C and 5% CO2. Using a Multidrop Combi, 2uL of ABD Ca8 no wash dye plus quencher is added to each well. The assay plates incubate at room temperature in the dark for 45-90 minutes. The assay plate is read on the FDSS using the following protocol: 10 second baseline read, 23nL of compounds and controls are added using 1536 pintool, agonist read for 110 seconds, 1 uL EC80 addition (4uM final 54-4 diluted in media), antagonist read for 110 seconds.

Sequence of Mucolipin-1 (Homo sapiens) (Q9GZU1 whole entry, looked up): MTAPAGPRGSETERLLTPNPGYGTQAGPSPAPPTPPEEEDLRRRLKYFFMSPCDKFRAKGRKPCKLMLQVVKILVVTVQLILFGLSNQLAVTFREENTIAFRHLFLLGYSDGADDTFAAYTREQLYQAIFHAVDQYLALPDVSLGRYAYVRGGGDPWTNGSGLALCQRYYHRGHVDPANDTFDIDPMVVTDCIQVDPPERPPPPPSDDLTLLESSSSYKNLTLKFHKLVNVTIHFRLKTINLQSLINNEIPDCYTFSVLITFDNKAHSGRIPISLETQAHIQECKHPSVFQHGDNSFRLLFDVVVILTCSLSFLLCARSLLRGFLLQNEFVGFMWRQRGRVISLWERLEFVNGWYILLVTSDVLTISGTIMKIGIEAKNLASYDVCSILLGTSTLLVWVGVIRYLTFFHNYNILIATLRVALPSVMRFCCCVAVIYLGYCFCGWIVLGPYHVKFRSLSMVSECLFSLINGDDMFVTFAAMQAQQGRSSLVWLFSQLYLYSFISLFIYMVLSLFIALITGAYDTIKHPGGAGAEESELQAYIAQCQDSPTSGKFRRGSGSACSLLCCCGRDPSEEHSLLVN

Structure (SMILES)	activation
COc1ccc(Cl)cc1NC(=O)c1sc2nc3c(cc2c1N)CN(C)CC3	1.12% (inactive)
Cc1cc(=O)n(CC(=O)Nc2cccc([N+](=O)[O-])c2)c(-n2nc(C)cc2C)n1	1.21% (inactive)
COc1ccc(Cn2c(=O)n(-c3ccccc3C)c(=O)c3c4c(sc32)CN(C(C)=O)CC4)cc1	-0.696% (inactive)
Cc1cccc(N2CCN(C(c3ccccc3)c3nnnn3CC3CCCO3)CC2)c1C (configuration not stated)	83.5% (active)
COc1ccc(CNc2nc(-c3ccc(Cl)cc3)nn2S(=O)(=O)c2ccc(C)cc2)cc1	3.68% (inactive)
Nc1ncnc2nnsc12	0.38% (inactive)
CC(C)OCCCn1c(SCC(=O)c2ccccc2)nc2c(sc3ccccc32)c1=O	0.121% (inactive)
Brc1cccc[n+]1Cc1cccc(C[n+]2ccccc2Br)c1	0.0634% (inactive)
Cc1ccc2nc(CNC(=O)c3ccccc3)[nH]c2c1	2.07% (inactive)
CC(=O)c1ccc[n+](C(C)CCC(C)[n+]2cccc(C(C)=O)c2)c1 (configuration not stated)	-0.159% (inactive)
CCOC(=O)CC1C(=O)NCCN1c1nc2c(C)cccn2c(=O)c1/C=C1\SC(=S)N(C(C)CC)C1=O (configuration not stated)	71% (active)
COc1ccc(/C=C/c2ccccn2)cc1OC	-0.792% (inactive)
COc1ccc(-c2ccc(C3C4C=CCCC4(C)C(=O)N3Cc3ccccc3)c(F)c2)cc1OC (configuration not stated)	0.474% (inactive)
CCCOc1ccc(C2c3c(-c4ccccc4O)n[nH]c3C(=O)N2Cc2cccnc2)cc1 (configuration not stated)	1.02% (inactive)
CN(CC(=O)Nc1ccc(C(N)=O)cc1)S(=O)(=O)c1ccc2c(c1)OCCO2	0.311% (inactive)
CCN1CCN(c2ccc(/C=C/c3ccnc4ccccc34)cc2)CC1	5.01% (inactive)
CCOc1ccccc1NC(=O)Cn1nnc(C(=O)Nc2ccc(C)c(C)c2)c1N	1.55% (inactive)
CC(C)(C)OC(=O)N(Cc1ccco1)S(=O)(=O)c1ccccc1Br	0.62% (inactive)
Cc1ccc(C=O)cc1Cl	-0.475% (inactive)
N#Cc1ccc[n+](CC(=O)c2ccc(O)c(O)c2)c1	6.5% (inactive)
COc1cc(OC)c(/C=C/c2ccnc3ccccc23)c(OC)c1	-0.602% (inactive)
CN(C)c1ccc(/C=C/c2c3ccccc3nc3ccccc23)cc1	0.354% (inactive)

Structure (SMILES)	activation
O=C(Nc1ccc2nc(SCC(=O)N3CCCc4ccccc43)sc2c1)c1ccc(Cl)cc1	1.16% (inactive)
COc1cc2nc(C#Cc3nc4cc(OC)c(OC)cc4[nH]3)[nH]c2cc1OC	-0.266% (inactive)
CCCc1cc(=O)n2[nH]c(NCc3ccc(CC)cc3)nc2n1	-0.211% (inactive)
CNCCCOc1cc2nc(N3CCCN(C)CC3)nc(NC3CCN(C)CC3)c2cc1OC	-0.513% (inactive)
CC1=C(c2ccc(F)cc2)S(=O)(=O)N=C1N1CCC(C(=O)NCCc2ccccc2C)CC1	2.54% (inactive)
C=CCCN(C(Cc1ccccc1)C(=O)OC)S(=O)(=O)c1cc(Br)ccc1Br (configuration not stated)	2.52% (inactive)
CN(C)c1ccc(NC(=O)CSc2nc(-c3ccco3)cc(C(F)(F)F)n2)cc1	0.776% (inactive)
O=C(Nc1ccc(Cl)cc1)c1cnn2c1NC(=C1CC1)C=C2C(F)F	-0.513% (inactive)
COc1ccc(C2/C=C\CN(C(=O)c3ccc(C)cc3)C(Cc3ccccc3)C(=O)N2Cc2ccc(F)cc2)cc1 (configuration not stated)	0.118% (inactive)
OC(CBr)C[n+]1cccc2cc(Br)ccc21 (configuration not stated)	1.14% (inactive)
CCOC1=C2[C@@H](CN(S(=O)(=O)c3ccc(C)cc3)[C@H]2c2ccccc2F)[C@H]2C(=O)N(Cc3ccccc3)C(=O)[C@H]2C1	1.29% (inactive)
O=C1O/C(=C\c2ccc(O)cc2)C(O)=C1c1ccc(O)cc1	-0.353% (inactive)
SCc1nc2ccc(Cl)cc2[nH]1	-0.507% (inactive)
Cc1csc[n+]1CCC1CCCCC1	0.413% (inactive)
CCOC(=O)CNC(=O)c1cc2c(=O)n3cccc(C)c3nc2s1	0.461% (inactive)
COc1ccc(OC)c(NC(=O)CSC2=Nc3ccccc3C3=NC(CC(=O)NCc4ccc(F)cc4)C(=O)N23)c1 (configuration not stated)	2.38% (inactive)
COc1cc2nc(Cl)nc(NC3CC3)c2cc1OC	-0.998% (inactive)
COc1ccc(Br)cc1C1C2C=CCC(C)C2C(=O)N1Cc1ccccc1 (configuration not stated)	1.3% (inactive)
O=C(O)C1=C/C(=C/C=[N+]2c3cc(O)c(O[C@H]4OC(CO)[C@@H](O)[C@@H](O)[C@@H]4O)cc3C[C@@H]2C(=O)[O-])C[C@H](C(=O)O)N1 (some centres not stated)	-0.0321% (inactive)
CCc1ccc(C2CC(=O)c3c([nH]c(C(=O)OCc4ccc(C)cc4)c3C)C2)cc1 (configuration not stated)	1.69% (inactive)
CCOc1cc2[nH]c(=O)n(Cc3ccc(C(=O)NCCN(CC)CC)cc3)c(=O)c2cc1OCC	-0.328% (inactive)
Nc1ccc(/C=C/c2ccnc3ccccc23)c([N+](=O)[O-])c1	17.6% (inactive)

Structure (SMILES)	activation
Cc1cccc(-n2ncc(C(=O)N3CCc4ccccc4C3)c2C2CCN(C(=O)OC(C)(C)C)CC2)c1	0.364% (inactive)
COc1cc(OC)c(NC(=O)Cc2ccc(-n3c(C)nc4cccnc43)cc2)cc1Cl	2.46% (inactive)
COc1ccc(NC(=O)C2CCCN(S(=O)(=O)c3cccc4nonc34)C2)cc1Cl (configuration not stated)	0.791% (inactive)
Cc1ccc(-c2nc(=N)sn2Cc2ccccc2)cc1	0.856% (inactive)
Cc1cccc(N2CCN(C(c3ccc(N(C)C)cc3)c3nnnn3C(C)(C)C)CC2)c1C (configuration not stated)	-0.374% (inactive)
COc1cccc(C(=O)Nc2ccc(-c3cc(C(F)(F)F)nn3-c3ccccc3)cc2)c1	3.44% (inactive)
O=C(CSc1nccn1Cc1ccc(Cl)cc1)NCc1ccccc1	-1.21% (inactive)
CCc1ccc(CNCc2c(C(=O)O)n(Cc3ccc(F)cc3Cl)c3cc(OC)ccc23)cc1	0.807% (inactive)
CC1(C)CC(=O)c2cc(C(=O)NCc3ccccc3)c(=O)[nH]c2C1	-0.38% (inactive)
Cc1ccc(CNC(=O)c2cccc3c2C(=O)c2ccc(N4CCC(C)CC4)cc2S3(=O)=O)cc1	66.9% (active)
CCOc1ccc(/C=C(\C#N)c2nc3ccccc3c(=O)[nH]2)cc1OC	1.09% (inactive)
Cc1cccc(-n2ncc(C(=O)N3CCN(c4ccc(Cl)cc4)CC3)c2C2CCN(C(=O)OC(C)(C)C)CC2)c1	51.3% (active)
COc1cc2[nH]c(C)c(CCN3CCN(c4ccccc4)CC3)c2cc1OC	-0.545% (inactive)
CN(C)c1ccc(/C=N\Nc2ccc([N+](=O)[O-])cc2[N+](=O)[O-])cc1Cl	-0.0634% (inactive)
N#Cc1ccc[n+](CC(=O)c2ccc(F)cc2)c1	1.03% (inactive)
COc1cc2nc(N3CCCN(C)CC3)nc(NC(C)C)c2cc1OC	-0.755% (inactive)
CN(C)c1ccc(/C=c2\[nH]c(=O)/c(=C/c3ccc(N(C)C)cc3)[nH]c2=O)cc1	0.206% (inactive)
Cc1cc[n+](C2CCCCC2)cc1	3.69% (inactive)
Cc1cc(C)c(/C=C2\C(=O)Nc3ccccc32)[nH]1	92% (active)
CCCS(=O)(=O)Nc1cccc(-c2cn3ccsc3n2)c1	-0.225% (inactive)
COc1ccc(NC(=O)c2sc3nc(C)nc(N4CCN(c5ccccn5)CC4)c3c2C)c(OC)c1	105% (active)
O=C(/C=C(O)/C=C/c1ccc(O)cc1)/C=C/c1ccc(O)cc1	80.8% (active)

Structure (SMILES)	activation
CN(C)c1ccc(/C=C/c2sc3ccccc3[n+]2C)cc1	-0.317% (inactive)
CCN(CC)c1ccc(C2C(C(N)=O)=C(C)Nc3nc(SCc4ccccc4)nn32)cc1 (configuration not stated)	-0.404% (inactive)
CCCN1CCC(=O)N(C(CSc2ccc(C)cc2)Cc2ccccc2)CC1 (configuration not stated)	1.24% (inactive)
NC(=O)c1ccc(NC(=O)COC(=O)c2c3c(nc4ccccc24)/C(=C\c2ccc4c(c2)OCO4)CCC3)cc1	96% (active)
CCC(C(=O)Nc1cccc(Cl)c1C)n1nc(-c2ccc(C)cc2)ccc1=O (configuration not stated)	3.09% (inactive)
Cc1nn(CC(=O)O)c(=O)c2cc3cc(F)ccc3n12	-0.613% (inactive)
CCOc1ccc2oc(=O)cc(CN3CCN(C(=O)c4ccc(F)cc4)CC3)c2c1	0.651% (inactive)
CCCN(CCC)c1nc2c(C)cccn2c(=O)c1/C=C1/SC(=S)N(Cc2ccco2)C1=O	17.6% (inactive)
CN(C)c1ccc(/C=C2\C=Cc3ccccc32)cc1Br	0.0951% (inactive)
COc1ccc(S(=O)(=O)c2c(Nc3cccc(Cl)c3)sc(C(=O)c3ccccc3)c2N)cc1	14.6% (inactive)
C=CCNC(=O)c1ccc2nc(-c3ccco3)c(-c3ccco3)nc2c1	-0.254% (inactive)
O=C(c1ccc2c(c1)N(Cc1ccccc1)C(=O)c1ccccc1S2(=O)=O)N1CCC(Cc2ccccc2)CC1	0.0562% (inactive)
O=C1C[C@H]2C=CCc3cccc(c32)CN1Cc1ccccc1	-0.974% (inactive)
CC1CC(C)CN(c2oc(-c3ccc(OCc4ccc(Cl)cc4)cc3)nc2C#N)C1 (configuration not stated)	-0.254% (inactive)
Cn1nnnc1SCC(=O)N1CCN(C(c2ccccc2)c2ccccc2)CC1	2% (inactive)
CCN(CC)CCCC(C)n1c2nc(=O)[nH]c(=O)c-2nc2cc(Cl)ccc21 (configuration not stated)	82.9% (active)
Cc1cc(C)cc(NC(=O)N(C)Cc2ccccc2)c1	0.932% (inactive)
Cc1ccc(Cl)cc1N(C)C(=O)C1CCCN(c2ncnc3onc(-c4ccc(F)cc4)c23)C1 (configuration not stated)	0.938% (inactive)
ClC/C=C/C[n+]1ccccc1Cl	0.254% (inactive)
COc1ccc(Cc2nc3ccc(C(=O)NCc4ccccc4Cl)cc3o2)cc1	0.91% (inactive)
CC(C)(C)n1ncc2c(=O)n(Cc3ccc(C(=O)c4ccccc4)cc3)cnc21	2.07% (inactive)
